# An excerpt weighted towards active compounds, which were near 14% of everything screened.
# Pf growth 96h: Primary qHTS for delayed death inhibitors of the malarial parasite plastid, 96 hour incubation; P. falciparum luciferase reporter growth, 96 h; Potency, µM (titrated, usually from 28.7 µM), for the others: at the highest dose activity change, negative = inhibition, actives largely listed as inhibitors; 320,000 compounds, 6.9% hits; note: potency is the fitted concentration of half-maximal effect
#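 96 h incubation, 37 C, 5% CO2, of luciferase-reporter P. falciparum-infected RBCs (2% hematocrit, 0.05% parasitemia final) with test compounds; endpoint luminescence.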
# HCV inh: qHTS Assay for Inhibitors of Hepatitis C Virus (HCV) | Huh7.5.1 HCVcc-Cre infection, luciferase reporter, 44 h | Potency, µM (doses to about 41.8 µM), for inactives: top-dose activity change, negative = inhibition, hits mostly inhibitors | 340,000 compounds, 3.4% hits | AID 651820, 2012; note: potency is the fitted concentration of half-maximal effect
#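 Infectious HCV cell culture screen: compound-treated cells (1,000/well, pre-plated 4 h) are infected with HCVcc-Cre at roughly 0.5 moi and grown 44 h. Infection is quantified by luciferase signal after 15 min substrate incubation at room temperature.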
# Lassa entry inh: qHTS for Inhibitors of binding or entry into cells for Lassa Virus | Lassa virus pseudotype entry inhibition, cell reporter | Potency, µM (top dose mostly 37.9 µM), for the others: at the top dose activity change, negative = inhibition, hits mostly inhibitors | 300,000 compounds, 1.2% hits | AID 540256, 2011; calls by dose curve; tested in HEK293 cells; note: potency is the fitted concentration of half-maximal effect; nearly all actives have a fitted effect of over 50% in size
# HCMV inh: qHTS Assay for inhibitors of the human cytomegalovirus (HCMV); HFF cells, HCMV-luciferase reporter, 72 h; active compounds read low; activity change, negative = inhibition, % at 57.5 µM; 410,000 compounds, 4.5% hits; AID 1259415, 2018; in the data active = activity change below about -60%; inconclusive = no clear call, values can overlap the other calls; inactive = above about -39%
#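 Screen run at 2 compound doses on HFFs infected with reporter HCMV, MOI 1 PFU/cell. Luciferase activity from cell lysates at 72 h post infection gave inhibition relative to buffer-only and Salinomycin wells.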
# Marburg entry inh: qHTS for inhibitors of binding or entry into cells for Marburg Virus | Marburg virus pseudotyped entry inhibition, cell reporter | Potency, µM (doses to about 37.8 µM), for the others: top-dose activity change, negative = inhibition, hits mostly inhibitors | 300,000 compounds, 1.8% hits; calls by dose curve; tested in HEK293 cells; note: potency is the fitted concentration of half-maximal effect
# Pf growth 48h: Primary qHTS for delayed death inhibitors of the malarial parasite plastid, 48 hour incubation; P. falciparum luciferase growth in erythrocytes, 48 h; Potency, µM (top dose mostly 28.7 µM), without a hit: at the top dose activity change, negative = inhibition, most hits filed as inhibitors; 310,000 compounds, 5.9% hits; AID 504832, 2011; note: potency is the fitted concentration of half-maximal effect
#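 Luciferase-expressing parasites in RBCs, 2% Hct / 0.1% parasitemia final; RPMI 1640 + 0.5% Albumax; 37 C, 5% CO2, one generation; luminescence read-out, lower signal = inhibition.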
# * marks the source's active call; other numbers are inactive results; ? = inconclusive; / = not tested or not shown; + = active, no number; [ ] = another dose, or the depositor's remark. Unless noted, calls come from the whole dose curve; as a rule, active = well fitted inhibition curve with a large enough effect; inconclusive = small, poorly fitted or top-dose-only effect, or another doubt; inactive = no such curve, though single readings can be large or run the other way. % is set by controls: 0 for no effect and ±100 for the full control effect.
SMILES,Pf growth 96h,HCV inh,Lassa entry inh,HCMV inh,Marburg entry inh,Pf growth 48h
Cc1ccc(-c2cc(C(F)(F)F)nn2-c2ccc(S(N)(=O)=O)cc2)cc1,5.9µM*,?,/,5,/,15µM*
Cc1cccc(NC(=S)N(CCCN(C)C)Cc2cc3cc4c(cc3[nH]c2=O)OCO4)c1,-7%,?,?,-20,?,?
Cc1c(OC(C)C(=O)N[C@H](C(=O)O)c2ccccc2)ccc2c3c(c(=O)oc12)CCCC3 (stereo partly drawn),?,0%,/,13,/,?
CC(C)(C)C(=O)Cn1c(=N)n(Cc2ccccc2)c2ccccc21,?,?,3%,-17,?,13µM*
CC(Oc1ccc2c(=O)c(-c3ccc(Cl)cc3)c(C(F)(F)F)oc2c1)C(=O)O (stereo not drawn),29%,21%,/,0,/,10µM*
COc1ccc(CNc2nc(NCc3ccc(OC)cc3)n(C(=O)c3ccccc3[N+](=O)[O-])n2)cc1,?,?,4.1µM*,-31,5%,?
COc1cc(C2c3c(-c4ccccc4)n[nH]c3C(=O)N2c2ccccc2)ccc1O (stereo not drawn),4%,-27%,-29%,21,-2%,?
COc1ccc(S(=O)(=O)CCc2nnc(NC(=O)c3cccs3)s2)cc1,33%,20%,14%,-21,?,2.3µM*
CCCCS(=O)(=O)c1oc(-c2cccs2)nc1S(=O)(=O)c1ccc(F)cc1,/,/,?,-98*,?,/
O=C(Nc1ccccc1N1CCCC1)c1cccnc1,/,-23%,2%,-2,3%,9%
Cc1ccccc1[C@]1(C)ON(c2ccccc2C(F)(F)F)C1=O,1.3µM*,-7%,/,/,/,1.9µM*
COc1cc(/C=C2/SC(=S)NC2=O)ccc1OS(=O)(=O)c1ccc(C)cc1,12µM*,6%,-16%,/,?,-26%
O=C(NCCSCc1ccccc1)c1ccc(C2SCC(=O)N2Cc2ccccc2)cc1 (stereo not drawn),7.4µM*,?,?,-26,?,/
Cc1cccc(C(=O)NC(NCCc2ccccc2)C(Cl)(Cl)Cl)c1 (stereo not drawn),3.7µM*,-21%,?,-71*,?,?
CCOc1ccc(C2c3[nH]c4ccccc4c3C[C@H]3C(=O)N(C4CC4)CC(=O)N23)cc1OC (stereo partly drawn),?,-3%,/,32,/,9%[0.00184 µM]
CC(C)N1CCCC(C)(C(=O)Nc2nc3ccccc3n2C)C1 (stereo not drawn),/,/,/,5,/,/
CC(=O)Nc1ccccc1-c1nc2ccccc2n(C(C)C(=O)Nc2ccccc2C(F)(F)F)c1=O (stereo not drawn),/,/,-22%[46.1 µM],-11,4%[46.1 µM],/
COc1cc2c(cc1OC)n(Cc1ccc([N+](=O)[O-])cc1)c(=O)n1nc(-c3ccccc3)nc21,/,/,-28%[46.1 µM],-3,/,/
COc1cc(OC)c(NC(=O)CCCn2nc(C)c3sc4ccccc4c3c2=O)cc1Cl,/,/,?,-18,3.2µM*,/
O=NNc1nc2ccccc2n1Cc1ccccc1,13µM*,?,/,-80*,/,?
COc1cccc(/C=N\NC(=O)c2ccc(Cn3cc(Br)c([N+](=O)[O-])n3)o2)c1O,?,2.8µM*,6.3µM*,-81*,4µM*,?
Cc1cccc(N=C2NC(=O)/C(=C/c3cccn3C)S2)c1,?,11µM*,/,-33,/,?
COCCc1nn2c(=O)cc(COC(=O)c3ccc(C(C)(C)C)cc3)nc2s1,/,/,1%[46.1 µM],-14,/,/
COc1cccc(-c2onc3ccc(C(C)=O)cc23)c1,12%,?,/,-70*,/,-8%
COc1cc(C(CC2=CCCCC2)NC(=O)C(F)(F)F)cc(OC)c1OC (stereo not drawn),/,/,/,/,1%[14.2 µM],/
SMILES,Pf growth 96h,HCV inh,Lassa entry inh,HCMV inh,Marburg entry inh,Pf growth 48h
Cc1ccc(CNC(=O)C2CCCN(c3nc4c(C)cc(C)cc4s3)C2)cc1 (stereo not drawn),/,/,/,14,-13%[46.1 µM],/
CCOC(=O)c1c(S(=O)(=O)N2CCCC(C(=O)Nc3ccc(C)cn3)C2)c(C)n(C)c1C (stereo not drawn),17%,-1%,17%[46.1 µM],-7,/,13µM*
CCN(CC)c1cc(C)c2cc(NC(=O)c3cccc(F)c3)ccc2n1,/,/,-22%[46.1 µM],?,?,/
COc1ccc(OC)c2sc(N(Cc3cccnc3)C(=O)c3ccco3)nc12,/,/,13%[46.1 µM],+,/,/
CCN(CC)CCCNC(=S)N1CCN(c2nc(-c3ccc(F)cc3)cs2)CC1,-20%,4µM*,?,-97*,10µM*,9.3µM*
C[C@@H]1CN([C@H](C)CO)S(=O)(=O)c2ccc(Br)cc2O[C@H]1CN(C)CC1CCOCC1,/,/,/,-22,/,/
Cc1cccc(N(Cc2ccccc2)C(=O)CN2C(=O)NC3(CCCCC3C)C2=O)c1 (stereo not drawn),12µM*,9%,/,-21,/,?
CS(=O)(=O)N1CCc2cc(C(=O)Nc3ccc(Br)cc3)ccc21,?,?,/,16,/,-8%
CS(=O)(=O)c1nc2ccccc2n1Cc1ccccc1,-5%,15%,-10%,-67*,-7%,-15%
COc1cc2c(cc1OC)CN(CC(=O)Nc1ccc(S(=O)(=O)N(C)C)cc1)CC2,?,-10%,8%,-19,1%[46.1 µM],-27%
CCC(=O)NC(c1ccc([N+](=O)[O-])cc1)c1c(O)ccc2ccccc12 (stereo not drawn),?,?,-15%,-29,-25%,4.1µM*
COc1cccc(CNC(=O)C2CCN(c3nnc(-n4c(C)ccc4C)s3)CC2)c1,/,/,-8%[46.1 µM],-27,-20%[46.1 µM],/
CCC12CCCN3CCc4c(n(c5ccccc45)C(O)(C(=O)OC)C1)C32 (stereo not drawn),-6%,9%,/,12,/,-15%
COc1ccc(OC)c(NC(=O)CC2SC(=Nc3ccc(F)cc3)N(CCC3=CCCCC3)C2=O)c1 (stereo not drawn),4.1µM*,?,?,2,?,?
COc1ccc(Nc2nc3ccccc3nc2NS(=O)(=O)c2ccc(C)cc2)c(OC)c1,/,/,23%[46.1 µM],1,-6%[46.1 µM],/

# Source: PubChem (National Center for Advancing Translational Sciences (NCATS))
